A number with no mark means an inactive call.
Test system: Vero E6 infected with SARS-CoV-2
Test: inhibition of SARS-CoV-2 cytopathic effect; higher = more antiviral protection, active = above 15
Details: 48 h

Row | Compound | inhibition of SARS-CoV-2 cytopathic effect (1 nM) [%] | inhibition of SARS-CoV-2 cytopathic effect (8.33 nM) [%] | inhibition of SARS-CoV-2 cytopathic effect (100 nM) [%] | inhibition of SARS-CoV-2 cytopathic effect (833.33 nM) [%] | inhibition of SARS-CoV-2 cytopathic effect (10000 nM)
1 | CC(C)(C)c1cc(/C=C(\C#N)C(N)=S)cc(C(C)(C)C)c1O [tyrphostin-AG-879] | -1.49 | -0.31 | -1.98 | 5.42 | 8.93%
2 | CCOC(=O)C1=C(COCCN)NC(C)=C(C(=O)OC)C1c1ccccc1Cl (stereo not given) [amlodipine] | 0.58 | -0.7 | 1.37 | -2.2 | 1.18%
3 | CC(C)(COP(=O)(O)OP(=O)(O)OC[C@H]1O[C@@H](n2cnc3c(N)ncnc32)[C@H](O)[C@@H]1OP(=O)(O)O)[C@@H](O)C(=O)NCCC(=O)NCCS [coenzyme-A] | -2.14 | 0.97 | 2.41 | 1.91 | 2.93%
4 | C[C@@H](Nc1cc(F)cc(F)c1)c1cc(C(=O)N(C)C)cc2c(=O)cc(N3CCOCC3)oc12 | -3.44 | -2.8 | -5.04 | 1.19 | -4.12%
5 | Clc1ccc(C(OCCN2CCCCC2)c2ccccc2)cc1 (stereo not given) [cloperastine] | -0.8 | -0.73 | 0.64 | -3.95 | -8.21%
6 | CCCc1nc(C)c2c(=O)nc(-c3cc(S(=O)(=O)N4CCN(CC)CC4)ccc3OCC)[nH]n12 [vardenafil] | -1.45 | -1.02 | 0.46 | -0.81 | 1.4%
7 | CC(C)(C)OC(=O)N[C@H]1CCCCC/C=C\[C@@H]2C[C@@]2(C(=O)NS(=O)(=O)C2CC2)NC(=O)[C@@H]2C[C@@H](OC(=O)N3Cc4cccc(F)c4C3)CN2C1=O [danoprevir] | 1.7 | 1.4 | 1.06 | 0.24 | -1.76%
8 | CCC(=O)O[C@]1(C(=O)CCl)[C@@H](C)C[C@H]2[C@@H]3CCC4=CC(=O)C=C[C@]4(C)[C@@]3(F)[C@@H](O)C[C@@]21C [clobetasol-propionate] | 1.28 | 1.27 | 0.69 | 0.48 | 3.52%
9 | COc1cc2c(NC3CCN(C)CC3)nc(N3CCCN(C)CC3)nc2cc1OCCOCCN(C)C | -0.25 | 0.8 | -0.4 | 2.99 | -3.09%
10 | COc1ccc(-c2cc(C(F)F)nn2-c2ccc(S(N)(=O)=O)cc2)cc1F [deracoxib] | 2.3 | -0.35 | 3.5 | 2.29 | 2.18%
11 | CN[C@H](CC(C)C)C(=O)N[C@H]1C(=O)N[C@@H](CC(N)=O)C(=O)N[C@H]2C(=O)N[C@H]3C(=O)N[C@H](C(=O)N[C@H](C(=O)O)c4cc(O)cc(O)c4-c4cc3ccc4O)[C@H](O)c3ccc(c(Cl)c3)Oc3cc2cc(c3O[C@@H]2O[C@H](CO)[C@@H](O)[C@H](O)[C@H]2O[C@H]2C[C@](C)(N)[C@H](O)[C@H](C)O2)Oc2ccc(cc2Cl)[C@H]1O | 0.55 | 1.31 | -0.56 | 3.7 | 0.87%
12 | CC(C)(C)c1ccc(CN(Cc2cccc(OCC(=O)O)c2)S(=O)(=O)c2cccnc2)cc1 [evatanepag] | -1.15 | -0.63 | -1.94 | -1.15 | -2.53%
13 | CCCCCCCCCCC(O)C1C=CC2C(=O)N(c3ccccc3)C(=O)C2N1Nc1ccc([N+](=O)[O-])cc1 (stereo not given) | 0.91 | 0.89 | 1.56 | 4.49 | 8.83%
14 | O=C(Nc1cc(C(F)(F)F)cc(C(F)(F)F)c1)c1cnc(Cl)nc1C(F)(F)F | 0.53 | -0.29 | 0.4 | -4.18 | -13.9%
15 | C[C@@H](Oc1cc(-n2cnc3ccc(CN4CCN(C)CC4)cc32)sc1C(N)=O)c1ccccc1C(F)(F)F | 1.38 | 0.72 | 1.12 | -3.55 | 54.8% (active)
